# Source: PubChem BioAssay
# Where “and” joins values, the source holds several entries; their conditions need not be identical. Equal values may be shown once. Records with an inconclusive call do not appear. Calls of active or inactive are those of the source. Unless noted, the rule behind the calls is not given here.
# Assays:
# [1] = liver-stage malaria parasite growth inhibition, primary screen, cell-based, HepG2, luciferase luminescence, HepG2 viability (AID 624349; in the data active = parasite load remaining mostly below about 12%, no sharp cut-off; inactive = mostly above about 10%;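 note: 100% = mean of DMSO negative control wells on the same plate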); conditions: P. berghei liver stage in HepG2, luciferase luminescence, concentration not given here; parasite load remaining: stronger effect = lower value; viability: measured here: HepG2 viability without parasites
# [2] = test system: Aerobactin synthetase IucA (Klebsiella pneumoniae); test: IucA aerobactin synthetase inhibitors, biochemical, Tocris library, absorbance (AID 1345561); conditions: purified IucA enzyme assay, absorbance (OD) read-out; stronger effect = lower value;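 tested at 8 µM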;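 note: 100% = enzyme without compound and 0% = no enzyme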
# [3] = growth inhibition of DIPG glioma cells, dose response, cell-based, SU-DIPG-XIII, MIPE4.0, CellTiter-Glo, qHTS (AID 1347061; cut-off not given, nearly all actives have AC50 up to about 37 µM;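 note: cells exposed to compound for 48 hours before readout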); conditions: SU-DIPG-XIII viability, CellTiter-Glo ATP luminescence
# [4] = viability loss in pontine glioma line – cell-based, SU-DIPG-XXV, MIPE5.0, CellTiter-Glo, qHTS, dose response (AID 1347065; cut-off not given, nearly all actives have AC50 up to about 26 µM;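 note: cells exposed to compound for 48 hours before ATP readout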); conditions: CellTiter-Glo ATP luminescence
# [5] = SU-DIPG-VI glioma cell viability, MIPE4.0 library, CellTiter-Glo luminescence, qHTS (AID 1347066; cut-off not given, nearly all actives have AC50 up to about 30 µM;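 note: cells exposed to compound for 48 hours before readout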); conditions: CellTiter-Glo ATP luminescence
# [6] = SU-DIPG-XXV glioma cell viability, MIPE5.0 library, qHTS (AID 1347068; cut-off not given, nearly all actives have IC50 up to about 30 µM)
# [7] = sensitizers of A549 cells to miR-34 induction, primary screen, imaging, A549 dox-inducible miR-34, nuclei and caspase counts (AID 1347080;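 active = compounds whose cell count with miR-34 switched on is under 0.7 times the count with it off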); conditions: A549 miR-34 inducible, Hoechst nuclei count, 48 h
# [8] = viability rescue of complex I mutant cybrids, primary screen, cell-based, galactose medium, ATP luminescence (AID 1645843;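 active = z-score of at least 1.8 in each of two replicates, scored against plate mean and spread of sample wells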;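 note: positive z means more ATP and so rescue of galactose-driven cybrid death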); conditions: complex I mutant cybrid cells, 72 h, stronger effect = higher value
# [9] = modifiers of HSF1 nuclear foci, imaging, Selleck Cancer Library (AID 1347162; in the data active = plate-normalised HSF1 focus index below about 0.46); conditions: human cells, at 10 µM; SSMD: measured here: HSF1 foci SSMD mean; cell count: measured here: cell number; plate-normalised HSF1 focus index: stronger effect = lower value
# [10] = survival rescue of mitochondrial mutant cells in low glucose, primary screen, MELAS cybrids, Rieske KO mouse fibroblasts, CellTiter-Glo (AID 1508586;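 active = mean z-score across replicates of 1.96 or higher in either the MELAS or the Rieske mutant cell line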;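 note: z relative to plate mean and SD of compound and empty wells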)
# [11] = growth inhibition of DIPG glioma cells, dose response, cell-based, JHH-DIPG-1, MIPE4.0, CellTiter-Glo, qHTS (AID 1347062; cut-off not given, nearly all actives have AC50 up to about 27 µM); conditions: JHH-DIPG-1 viability, CellTiter-Glo ATP luminescence
# [12] = growth inhibition of DIPG glioma cells, dose response, cell-based, SU-DIPG-IV, MIPE4.0, CellTiter-Glo, qHTS (AID 1347063; cut-off not given, nearly all actives have AC50 up to about 30 µM;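 note: compound exposure lasted 48 hours before the viability readout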); conditions: SU-DIPG-IV viability, CellTiter-Glo ATP luminescence
# [13] = JHH-DIPG-1 glioma cell viability, MIPE5.0 library, CellTiter-Glo luminescence, qHTS (AID 1347067; cut-off not given, nearly all actives have AC50 up to about 26 µM;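 note: cells exposed to compound for 48 hours before readout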); conditions: JHH-DIPG-1 glioma viability, CellTiter-Glo ATP luminescence
# [14] = hESC survival regulators, cell-based (AID 493140); conditions: human embryonic stem cell survival screen; stronger effect = higher value;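 note: cells exposed to compounds for four days before counting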
# [15] = inhibitors of Cryptococcus chitosan production, flow cytometry, Cibacron Brilliant Red staining (AID 1347148); conditions: Cryptococcus neoformans chitosan, stronger effect = lower value; at 10 µM unless noted;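 note: compound exposure lasted three days at 37 degrees C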
# [16] = circadian clock period modulators, cell-based, LOPAC library, luminescence reporter (AID 2774); conditions: circadian reporter cells, at 7 µM, actives lie on both sides;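 note: values are relative to mean of DMSO wells on each plate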
# [17] = test system: Hepatitis C virus NS3 helicase; test: HCV NS3 helicase inhibitors, primary screen, biochemical, fluorescence polarization, LOPAC1280 library (AID 687035; in the data active = inhibition above about 37%); conditions: Purified HCV NS3 helicase, Cy5-dT15 ssDNA binding fluorescence polarization; stronger effect = higher value; concentration not given here
# [18] = Cy5 fluorescence quenching or enhancement artefacts, artefact control for HCV NS3 helicase inhibitor project, biochemical, LOPAC1280 (AID 687037); conditions: Cy5-DNA-NS3h complex fluorescence interference counterscreen
# [19] = phospholipid biosynthesis inhibitors in animal cells, primary screen, cell-based, LOPAC library, screen 4 (AID 1347384); conditions: phospholipid biosynthesis inhibition screen, at 10 µM
# [20] = stronger effect = lower value, cell number ratio, induced over uninduced
# [21] = measured here: relative caspase fold change +Dox/-Dox
# [22] = measured here: total cells with miR-34 induction, stronger effect = lower value
# [23] = measured here: total cells without miR-34 induction
# [24] = MELAS cybrid survival, CellTiter-Glo 48 h, stronger effect = higher value
# [25] = Rieske KO mouse fibroblast survival, CellTiter-Glo 72 h
structure (smiles),measurement,setting,value
N#C/C(=C(/N)Sc1ccc(N)cc1)c1ccccc1C(F)(F)F,parasite load remaining,[1],62.2% (inactive)
same,viability,[1],76.3%
same,remaining activity,[2],113% (inactive)
same,AC50,[3],18.7 µM (active)
same,outcome,[4],inactive
same,outcome,[5],inactive
same,outcome,[6],inactive
same,fold change,[7]; [20],0.944 (inactive)
same,fold change,[7]; [21],0.995
same,cell count,[7]; [22],5510
same,cell count,[7]; [23],5840
same,z-score,[8],-0.775 (inactive)
Oc1ccc(Nc2nc(-c3ccc(Cl)cc3)cs2)cc1,parasite load remaining,[1],34.6% (inactive)
same,viability,[1],65.5%
same,remaining activity,[2],89% (inactive)
same,AC50,[4],5.9 µM (active)
same,fold change,[7]; [20],0.947 (inactive) and 0.904 (inactive) and 0.869 (inactive)
same,fold change,[7]; [21],0.378 and 0.549 and 1.23
same,cell count,[7]; [22],4850 and 4920 and 2840
same,cell count,[7]; [23],5120 and 5440 and 3260
same,SSMD,[9],1.25
same,cell count,[9],6680
same,plate-normalised HSF1 focus index,[9],1.08 (inactive)
same,z-score,[10]; [24],-0.306
same,z-score,[10]; [25],2.78
same,z-score,[8],-0.695 (inactive)
Nc1ncnc2c1ncn2[C@@H]1O[C@H](CO)C[C@H]1O,remaining activity,[2],110% (inactive)
same,outcome,[3],inactive
same,outcome,[11],inactive
same,outcome,[12],inactive
same,outcome,[13],inactive
same,outcome,[6],inactive
same,fold change,[7]; [20],0.951 (inactive)
same,fold change,[7]; [21],1.64
same,cell count,[7]; [22],9150
same,cell count,[7]; [23],9630
same,z-score,[8],-0.55 (inactive)
N#CC(=C(/N)Sc1ccccc1N)/C(C#N)=C(\N)Sc1ccccc1N,survival,[14],104 (inactive)
same,remaining activity,[2],92.9% (inactive)
same,AC50,[12],8.33 µM (active)
same,fold fluorescence,[15],5.14 [at 131.4 µM] (inactive)
same,z-score,[8],-0.875 (inactive)
N#C/C(=C\c1ccc(O)c(O)c1)C(=O)NCc1ccccc1,period change,[16],0.01 h (inactive)
same,survival,[14],133 (inactive)
same,parasite load remaining,[1],29.1% (inactive)
same,viability,[1],65.5%
same,inhibition,[17],0% (inactive)
same,fluorescence ratio (interference),[18],1 (inactive)
same,remaining activity,[2],113% (inactive)
same,outcome,[11],inactive
same,outcome,[6],inactive
same,fold change,[7]; [20],1.1 (inactive) and 0.928 (inactive)
same,fold change,[7]; [21],1.17 and 1.42
same,cell count,[7]; [22],2450 and 8410
same,cell count,[7]; [23],2230 and 9060
same,fold fluorescence,[15],6.89 [at 169.9 µM] (inactive)
same,z-score,[8],-0.425 (inactive)
CCOC(=O)C(C)Oc1cccc2c(=O)n(CC(=O)Nc3ccc4c(c3)OCCO4)ccc12 (stereo not drawn),inhibition,[17],-3% (inactive)
same,fluorescence ratio (interference),[18],1 (inactive)
same,remaining activity,[2],96.6% (inactive)
same,outcome,[3],inactive
same,outcome,[11],inactive
same,outcome,[12],inactive
same,outcome,[13],inactive
same,outcome,[6],inactive
same,fold change,[7]; [20],0.916 (inactive) and 0.854 (inactive)
same,fold change,[7]; [21],0.783 and 1.31
same,cell count,[7]; [22],8970 and 6830
same,cell count,[7]; [23],9800 and 8000
same,SSMD,[9],0.942
same,cell count,[9],6920
same,plate-normalised HSF1 focus index,[9],1.06 (inactive)
same,z-score,[8],0.675 (inactive) and 0.45 (inactive)
O=C1c2ccccc2-c2n[nH]c3cccc1c23,period change,[16],1.23 h (active)
same,survival,[14],97.1 (inactive)
same,parasite load remaining,[1],34% (inactive)
same,viability,[1],81%
same,inhibition,[17],1% (inactive)
same,fluorescence ratio (interference),[18],1 (inactive)
same,remaining activity,[2],103% (inactive)
same,outcome,[3],inactive
same,outcome,[11],inactive
same,outcome,[5],inactive
same,fold fluorescence,[15],20.5 [at 227 µM] (inactive)
same,outcome,[19],inactive
same,z-score,[10]; [24],-0.446 (inactive)
same,z-score,[10]; [25],-0.381
same,z-score,[8],0.03 (inactive) and 0.085 (inactive)
